The results in this text go back to PubChem BioAssay (EPA / NIEHS).

Calls of active or inactive are those of the source. Rule for the calls: active = hit-call score of the fitted dose curve at least 0.9, where 1 is the maximum; inactive = score below 0.9.

What all share (conditions): mRNA level, 48 h; actives raise or lower the signal
Read-out in assay [1]: Bcl-2 (BAX) gene, BAX (gene 581)
Briefly: LTEA_HepaRG_BAX: Life Technologies and Expression Analysis (LTEA) Assay for Bcl-2 (BAX) gene using HepaRG (AID 2283470). An outline of the steps:
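HepaRG (human liver), 48 h exposure, duplicate wells. 8-pt curve, half-log from 100 uM, 0.5% DMSO. BAX transcript by TaqMan qRT-PCR; ACTB/GAPDH/POLR2A normalization; gain or loss vs DMSO baseline.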

Read-out in assay [2]: adenosine kinase (ADK) gene, ADK (gene 132)
Briefly: LTEA_HepaRG_ADK: Life Technologies and Expression Analysis (LTEA) Assay for adenosine kinase (ADK) gene using HepaRG (AID 2283471). Summed up:
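ADK expression quantified by qRT-PCR, normalised to three housekeeping genes, after 48 h exposure of HepaRG cells to eight concentrations (top 100 uM, half-log steps, duplicate, 0.5% DMSO). Up- or down-regulation fitted relative to vehicle.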

Read-out in assay [3]: Alpha-fetoprotein (AFP) gene, AFP (gene 174)
Briefly: LTEA_HepaRG_AFP: Life Technologies and Expression Analysis (LTEA) Assay for Alpha-fetoprotein (AFP) gene using HepaRG (AID 2283472). An outline of the steps: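 HepaRG, single lot; 48 h post-plating -> serum-free induction medium; cpd 8-pt, 100 uM top, half-log, 0.5% DMSO, duplicate, 48 h. RNA -> qRT-PCR AFP, norm ACTB/GAPDH/POLR2A. Bidirectional fit vs DMSO.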

Read-out in assay [4]: Apoptosis regulator Bcl-2 (Homo sapiens) (UniProt P10415)
Briefly: LTEA_HepaRG_BCL2: Life Technologies and Expression Analysis (LTEA) Assay for Bcl-2 gene using HepaRG (AID 2283475). An outline of the steps:
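HepaRG, plated 48 h then switched to serum-free induction medium; dosed 48 h, 8 conc. (max 100 uM, half-log steps), duplicate, 0.5% DMSO. Lysis in RLT, RNA isolated, TaqMan qRT-PCR for BCL2; ACTB/GAPDH/POLR2A normalisation; bidirectional fit vs DMSO.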

Read-out in assay [5]: Bcl-2 (BID) gene, BID (gene 637)
Kind of assay: LTEA_HepaRG_BID: Life Technologies and Expression Analysis (LTEA) Assay for Bcl-2 (BID) gene using HepaRG (AID 2283476). An outline of the steps: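 Transcript levels of BID, measured by qRT-PCR and normalized to three housekeeping genes, were fitted bidirectionally against DMSO controls. Cells were HepaRG, dosed 48 h at up to 100 uM.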

Read-out in assay [6]: Caspase-3 (Homo sapiens) (UniProt P42574)
Briefly: LTEA_HepaRG_CASP3: Life Technologies and Expression Analysis (LTEA) Assay for cysteine-aspartic acid protease (CASP3) using HepaRG (AID 2283477). Summed up: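 Differentiated HepaRG cells, plated 48 h, were treated in duplicate in serum-free induction medium for 48 h with eight half-log concentrations up to 100 uM in 0.5% DMSO. CASP3 mRNA measured by qRT-PCR, normalized to ACTB, GAPDH, POLR2A.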

Read-out in assay [7]: Cytochrome P450 (CYP1A2), CYP1A2 (gene 1544)
Kind of assay: LTEA_HepaRG_CYP1A2: Life Technologies and Expression Analysis (LTEA) Assay for Cytochrome P450 (CYP1A2) using HepaRG (AID 2283479). An outline of the steps: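 Differentiated human HepaRG cells in serum-free induction medium exposed 48 hours in duplicate to 8 half-log concentrations from 100 uM, 0.5% DMSO. CYP1A2 mRNA quantified by qRT-PCR, normalized to ACTB, GAPDH and POLR2A; bidirectional fitting versus DMSO.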

Read-out in assay [8]: cysteine-aspartic acid protease (CASP8), CASP8 (gene 841)
Kind of assay: LTEA_HepaRG_CASP8: Life Technologies and Expression Analysis (LTEA) Assay for cysteine-aspartic acid protease (CASP8) using HepaRG (AID 2283480). An outline of the steps: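 Differentiated HepaRG cells in serum-free induction medium, 48 h exposure, eight-point half-log series from 100 uM in 0.5% DMSO, duplicates. CASP8 mRNA by qRT-PCR, normalized to ACTB, GAPDH, POLR2A; bidirectional fit versus DMSO.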

Read-out in assay [9]: Cytochrome P450 (CYP2B6), CYP2B6 (gene 1555)
Kind of assay: LTEA_HepaRG_CYP2B6: Life Technologies and Expression Analysis (LTEA) Assay for Cytochrome P450 (CYP2B6) using HepaRG (AID 2283481). An outline of the steps:
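Differentiated human HepaRG cells in serum-free induction medium, dosed in duplicate for 48 h over 8 half-log concentrations topping at 100 uM (0.5% DMSO). CYP2B6 mRNA measured by TaqMan qRT-PCR, normalized to ACTB, GAPDH, POLR2A; bidirectional fit versus DMSO.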

Read-out in assay [10]: Cytochrome P450 2C19 (Homo sapiens) (UniProt P33261)
Kind of assay: LTEA_HepaRG_CYP2C19: Life Technologies and Expression Analysis (LTEA) Assay for CYP2C19 using HepaRG (AID 2283482). Summed up: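 Differentiated HepaRG cells in serum-free induction medium exposed 48 h in duplicate, 8 concentrations from 100 uM by half-log steps in 0.5% DMSO. CYP2C19 mRNA measured by TaqMan qRT-PCR, normalized to ACTB, GAPDH, POLR2A. Bidirectional fit versus DMSO.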

Read-out in assay [11]: CYP2C8 (gene 1558)
Briefly: LTEA_HepaRG_CYP2C8: Life Technologies and Expression Analysis (LTEA) Assay for CYP2C8 using HepaRG (AID 2283483). An outline of the steps: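 Differentiated HepaRG cells in serum-free induction medium exposed 48 h in duplicate to 8 half-log concentrations from 100 uM in 0.5% DMSO. CYP2C8 mRNA by qRT-PCR normalized to ACTB, GAPDH, POLR2A; bidirectional fit versus DMSO.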

Read-out in assay [12]: CYP2C9 (gene 1559)
Kind of assay: LTEA_HepaRG_CYP2C9: Life Technologies and Expression Analysis (LTEA) Assay for CYP2C9 using HepaRG (AID 2283484). An outline of the steps: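 Differentiated human HepaRG cells in serum-free induction medium were exposed 48 h to chemicals in 8-point half-log series from 100 uM (0.5% DMSO), in duplicate. CYP2C9 mRNA was measured by qRT-PCR, normalized to ACTB/GAPDH/POLR2A, with bidirectional fitting versus DMSO.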

Read-out in assay [13]: CYP2E1 (gene 1571)
Briefly: LTEA_HepaRG_CYP2E1: Life Technologies and Expression Analysis (LTEA) Assay for CYP2E1 using HepaRG (AID 2283485). Summed up:
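Human liver line HepaRG, plated 48 h, then serum-free induction medium + chemical x 48 h; 8-pt CRC from 100 uM, half-log, 0.5% DMSO, n=2. Readout: CYP2E1 mRNA qRT-PCR vs ACTB/GAPDH/POLR2A; bidirectional fit vs DMSO.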

Read-out in assay [14]: CYP4A11 (gene 1579)
Briefly: LTEA_HepaRG_CYP4A11: Life Technologies and Expression Analysis (LTEA) Assay for CYP4A11 using HepaRG (AID 2283486). An outline of the steps: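 Differentiated HepaRG cells, 48 h after plating, exposed in duplicate for 48 h to 8 half-log concentrations up to 100 uM in 0.5% DMSO in serum-free induction medium. CYP4A11 mRNA measured by TaqMan qRT-PCR, normalized to ACTB, GAPDH and POLR2A.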

Read-out in assay [15]: DNA damage-inducible transcript 3 (DDIT3), DDIT3 (gene 1649)
Briefly: LTEA_HepaRG_DDIT3: Life Technologies and Expression Analysis (LTEA) Assay for DNA damage-inducible transcript 3 (DDIT3) using HepaRG (AID 2283488). Summed up: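 HepaRG plated 48 h, switched to serum-free induction medium, dosed 48 h (100 uM top, half-log, 8 pts, 0.5% DMSO, n=2); RNA isolated; DDIT3 by qRT-PCR; bidirectional curve fit vs DMSO.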

Read-out in assay [16]: Pro-epidermal growth factor (Homo sapiens) (UniProt P01133)
Kind of assay: LTEA_HepaRG_EGF: Life Technologies and Expression Analysis (LTEA) Assay for Epidermal growth factor (EGF) using HepaRG (AID 2283489). An outline of the steps: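 HepaRG cells (~100,000/well, 48 h pre-culture) exposed in duplicate for 48 h in serum-free induction medium to 8 half-log concentrations up to 100 uM in 0.5% DMSO. EGF mRNA by qRT-PCR, normalized to ACTB/GAPDH/POLR2A; bidirectional fit versus DMSO.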

Read-out in assay [17]: BCL2L11 (gene 10018)
Kind of assay: LTEA_HepaRG_BCL2L11: Life Technologies and Expression Analysis (LTEA) Assay for Bcl-2 (BCL2L11) gene using HepaRG (AID 2283473). An outline of the steps:
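Differentiated human HepaRG cells were exposed 48 h in serum-free induction medium to eight half-log concentrations up to 100 uM in 0.5% DMSO, in duplicate. BCL2L11 mRNA was quantified by TaqMan qRT-PCR, normalized to ACTB, GAPDH and POLR2A; induction or repression fitted versus DMSO.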

Read-out in assay [18]: Apolipoprotein A-V (APOA5) gene, APOA5 (gene 116519)
Briefly: LTEA_HepaRG_APOA5: Life Technologies and Expression Analysis (LTEA) Assay for Apolipoprotein A-V (APOA5) gene using HepaRG (AID 2283474). Summed up: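 Differentiated HepaRG cells in serum-free induction medium, exposed 48 h in duplicate to eight half-log concentrations topping at 100 uM (0.5% DMSO). APOA5 mRNA by Fluidigm TaqMan qRT-PCR, normalized to ACTB, GAPDH and POLR2A; bidirectional fit versus DMSO.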

Read-out in assay [19]: Cytochrome P450 3A4 (Homo sapiens) (UniProt P08684)
Briefly: LTEA_HepaRG_CYP3A4: Life Technologies and Expression Analysis (LTEA) Assay for CYP3A4 using HepaRG (AID 2283487). An outline of the steps: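 Differentiated HepaRG cells, plated 48 h, then dosed 48 h in serum-free induction medium with 0.5% DMSO, 8 half-log concentrations up to 100 uM, duplicate. CYP3A4 mRNA by qRT-PCR, normalized to ACTB/GAPDH/POLR2A; bidirectional fit versus DMSO.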

Cytochrome P450 2C19 (Homo sapiens), sequence (P33261 whole entry, looked up): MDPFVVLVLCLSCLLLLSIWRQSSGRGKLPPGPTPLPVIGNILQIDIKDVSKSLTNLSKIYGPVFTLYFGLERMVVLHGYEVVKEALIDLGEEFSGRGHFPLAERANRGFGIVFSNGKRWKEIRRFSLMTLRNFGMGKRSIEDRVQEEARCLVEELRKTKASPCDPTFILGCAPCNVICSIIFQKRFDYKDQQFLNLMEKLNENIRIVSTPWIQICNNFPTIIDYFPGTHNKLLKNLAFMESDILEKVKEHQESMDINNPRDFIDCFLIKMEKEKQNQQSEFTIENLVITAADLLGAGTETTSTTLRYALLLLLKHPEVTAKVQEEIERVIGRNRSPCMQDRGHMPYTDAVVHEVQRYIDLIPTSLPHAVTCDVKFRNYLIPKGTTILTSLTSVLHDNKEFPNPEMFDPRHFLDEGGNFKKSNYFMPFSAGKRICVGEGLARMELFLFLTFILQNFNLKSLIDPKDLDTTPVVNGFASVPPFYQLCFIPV
Caspase-3 (Homo sapiens), sequence (P42574 whole entry, looked up): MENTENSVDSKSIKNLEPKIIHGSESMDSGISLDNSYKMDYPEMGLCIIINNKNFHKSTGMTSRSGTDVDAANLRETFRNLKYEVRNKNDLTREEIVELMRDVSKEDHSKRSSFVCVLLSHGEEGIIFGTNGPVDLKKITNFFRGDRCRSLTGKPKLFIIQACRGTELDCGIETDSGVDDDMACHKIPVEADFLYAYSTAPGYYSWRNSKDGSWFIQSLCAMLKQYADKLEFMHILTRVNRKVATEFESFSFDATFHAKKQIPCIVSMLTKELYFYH
Apoptosis regulator Bcl-2 (Homo sapiens), sequence (P10415 whole entry, looked up): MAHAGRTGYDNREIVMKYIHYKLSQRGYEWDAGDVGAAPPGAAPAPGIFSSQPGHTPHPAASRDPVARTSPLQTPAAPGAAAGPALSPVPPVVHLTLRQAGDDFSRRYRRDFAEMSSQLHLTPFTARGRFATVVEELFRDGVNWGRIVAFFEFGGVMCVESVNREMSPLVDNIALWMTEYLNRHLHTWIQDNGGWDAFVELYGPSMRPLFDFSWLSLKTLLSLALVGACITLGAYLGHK
Cytochrome P450 3A4 (Homo sapiens), sequence (P08684 whole entry, looked up): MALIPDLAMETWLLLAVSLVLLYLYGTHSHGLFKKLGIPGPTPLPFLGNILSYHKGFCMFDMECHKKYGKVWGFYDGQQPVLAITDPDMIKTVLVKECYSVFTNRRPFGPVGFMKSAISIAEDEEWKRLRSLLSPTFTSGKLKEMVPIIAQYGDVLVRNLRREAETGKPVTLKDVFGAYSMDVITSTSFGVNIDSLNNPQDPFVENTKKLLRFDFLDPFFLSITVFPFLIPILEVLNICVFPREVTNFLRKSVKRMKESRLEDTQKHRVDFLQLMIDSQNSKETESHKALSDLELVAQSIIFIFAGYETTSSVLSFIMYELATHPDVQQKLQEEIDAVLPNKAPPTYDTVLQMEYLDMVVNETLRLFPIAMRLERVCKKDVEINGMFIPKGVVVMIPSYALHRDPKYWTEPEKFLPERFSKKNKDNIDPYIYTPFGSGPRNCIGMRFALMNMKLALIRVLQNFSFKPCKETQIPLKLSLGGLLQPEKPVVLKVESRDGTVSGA

For the molecule `O=C(O)Cn1c(=O)n(Cc2ccc(Br)cc2F)c(=O)c2ccc(Cl)cc21`, the outcome in assay [1], in assay [2], in [3], in [4], in assay [5] and in [6] was inactive. Also, the molecule was classed as inactive in assay [7], in assay [8], in assay [12], in assay [14], in [15] and in [16]. Further, the AC50 (in general, the concentration giving half of the maximal activity seen) was 32.7 µM (active) in assay [9], 13 µM (active) in assay [10], 17 µM (active) in assay [11] and 25.8 µM (active) in assay [13].

In the case of `CCN(CC)C(=O)c1cc(S(=O)(=O)Cc2ccccc2)c(N2CCC(c3ccccc3)CC2)cc1N(CC)CCN(C)C`, the result in assay [1], in assay [3], in assay [4], in [5] and in [16] was inactive. Moreover, the AC50 was 25.7 µM (active) in [17]; 29.2 µM (active) in assay [18]; 30.6 µM (active) in assay [6]; 6.01 µM (active) in assay [7]; 30.8 µM (active) in assay [8]; 5.04 µM (active) in assay [9]. Besides, the AC50 is 4.25 µM (active) in assay [10]; 4.92 µM (active) in assay [11]; 5.05 µM (active) in [12]; 26 µM (active) in [13]; 30.5 µM (active) in assay [14]; 34.7 µM (active) in [19]. In addition, the AC50 in assay [15] is 22.9 µM (active).

Regarding `C[C@]12CC[C@@H]3c4ccc(O)cc4CC[C@H]3[C@@H]1CCC2=O`, the outcome in [1], in assay [2], in [4], in assay [5], in assay [6] and in assay [8] was inactive. In addition, the figures for the AC50 in assay [3], in [15] and in assay [16] were 26.6 µM (active), 64.5 µM (active) and 22.4 µM (active), respectively.

For the molecule `CCCCCCCCCCCO`, the call in [1], in [2], in assay [3], in [4], in assay [5] and in assay [6] was inactive. Moreover, the molecule was called inactive in assay [7], in assay [8], in assay [9], in assay [10], in assay [11] and in [12]. Further, the molecule was called inactive in assay [13], in [14], in [15] and in assay [16].
